Data as given in PubChem BioAssay (NCI).
This is part of a sample that, as a whole, favours compounds with a hit. Of some 83,000 tested, about 20% had one in any assay.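 Activity criterion: percent growth below 10, measured after cells in 96-well plates were exposed to a single compound concentration for 48 hours.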 The source made the active and inactive calls.

What follows are compounds tested on HL-60(TB) leukemia (assay: NCI-60 one-dose screen, 48 h (100 = growth as untreated, 0 = no growth, -100 = all killed)). Conditions: 10 µM unless noted.

Structure (SMILES) | growth
Nc1ccc(S(=O)(=O)O)c2cc(S(=O)(=O)O)cc(O)c12 | 99.2% (inactive)
CC[C@@H]1C(=O)N(C)c2cnc(Nc3ccc(C(=O)NC4CCC(N5CCN(CC6CC6)CC5)CC4)cc3OC)nc2N1C(C)C (stereo not given in full) | -48.5% (active)
CC1OC(n2c3ccccc3c3c4c(c5c6ccccc6[nH]c5c32)C(=O)N(CCN2CCCC2)C4=O)CC(O)C1O (stereo not given) | 44.2% (inactive)
CN1CC(c2ccc(Br)cc2)C(C(=O)c2ccc(Br)cc2)C12C(=O)Nc1ccccc12 (stereo not given) | 98.4% (inactive)
O=C(Cn1nc(-c2cccc3ccccc23)ccc1=O)NCc1cccc(Cl)c1 | 22.3% [50 µM] (inactive)
O=S(=O)(NCCCNc1cc(-c2cn(-c3ccccc3)nc2-c2cccc(O)c2)ccn1)c1cccc(F)c1 | 39.1% (inactive)
Cc1cc2nc3c4ccccc4n(CCN(C)C)c3nc2cc1C | 8.35% (active)
O=C(Cc1cccc2ccccc12)N/N=C/c1ccc2c(c1)CCC2 | 68.3% (inactive)
O=[N+]([O-])c1ccccc1Sc1ccccc1[N+](=O)[O-] | 111% (inactive)
COc1cccc(-c2nc3sccn3c2-c2ccnc(NCCN3CCCNS3(=O)=O)n2)c1 | 108% (inactive)
CCOC(=O)c1c(C(F)(F)F)n([O-])c2ccc(OC)cc2[n+]1=O | -9.6% (active)
CCN1C(=O)N(CC)C2C1NN=c1s/c(=C3\C(=O)N(CC(C)(C)C)c4ccccc43)c(=O)n12 (stereo not given) | -26.1% (active)
O=c1oc2ccc(F)cc2c(=O)n1-c1ccc(Cl)cc1F | -45.3% (active)
COc1ccc(Cn2c(Br)c3c(c2-c2cc(OC)c(OC)c(OC)c2)CCc2sc(N)nc2-3)cc1 | -14.5% (active)
CN(C)CCCNC(=O)c1cncnc1Nc1ccc2c(ccn2Cc2cccc(F)c2)c1 | 93.3% (inactive)
CN(C)CCOC(=O)Nc1nc2ccc(Sc3ccccc3)cc2[nH]1 | -6.29% (active)
C[C@@H]1C[C@H]2C(=O)O[C@@H](C)[C@H](NC(=O)[C@H](Cc3cc(F)cc(F)c3)NC(=O)Nc3ccc(C4CC4)cc3F)C(=O)N3CCC[C@H]3C(=O)N3CCCC[C@H]3C(=O)N[C@@H](C)C(=O)N2C1 | 20.9% (inactive)
c1ccc2cc(Cn3c[n+](Cc4ccc5ccccc5c4)c4ccccc43)ccc2c1 | -66.3% (active)
CC(C)c1ccc(C(=O)Nc2sc3c(c2C#N)CCC(=O)C3)cc1 | -16.7% (active)
CCOC(=O)C(=O)CC(=O)c1ccccc1 | 95.5% (inactive)

Structure (SMILES) | growth
Cc1cccc(N2CCN(C(=S)c3ccc4c(c3)OCO4)CC2)c1 | -20% (active)
O=C1N[C@@H]2[C@@H](O)[C@@H](O)[C@H](O)C[C@H]2c2cc3c(c(O)c21)OCCO3 | -18.8% (active)
O=C(CCl)N(c1ccccc1)c1ccccc1 | 101% (inactive)
COc1ccc(/C=C2\Cc3c(Br)cccc3C2=O)c(OC)c1 | 89.2% (inactive)
O=S(=O)(NCCNc1cc(-c2cn(-c3ccccc3)nc2-c2cccc(O)c2)ccn1)c1ccc(F)cc1 | 6.88% (active)
O[C@H]1[C@H]2c3cc4c(cc3CN3CCC(=C[C@@H]1O)[C@H]23)OCO4 | 5.02% (active)
CCOP(=O)(CCN1CCN(CCCCCOc2cc3c(cc2OC)C(=O)N2CCC[C@H]2C=N3)CC1)OCC | 10.9% (inactive)
CC1CCN(CCCCCOc2ccc3oc4ccccc4c(=O)c3c2)CC1 | 44.6% (inactive)
Cc1nc(-c2ccccc2)cc2c(O)c(C(=O)NN)[nH]c(=O)c12 | 126% (inactive)
COc1ccc(N2CCN(c3ccc(NC4=C(Cl)C(=O)c5ncccc5C4=O)cc3)CC2)cc1 | 53% (inactive)
Cc1c(Cl)cccc1NC(=S)NC(=O)c1ccccc1 | 92.9% (inactive)
CN1CCN(Cc2ccc(NC(=O)c3cncc(C#Cc4cnc(N)c5cnccc45)c3)cc2C(F)(F)F)CC1 | -25% (active)
CCC(=O)OC1=CN2C(=NC(c3ccc(N)cc3)=CC2c2cc(OC)c(OC)c(OC)c2)S1 (stereo not given) | 36.5% (inactive)
O=C(N/N=C/C[C@@H]1[C@@H](/C=C/[C@@H](O)COc2cccc(Cl)c2)[C@H](O)C[C@@H]1O)c1ccncc1 | 87.5% (inactive)
Cc1cc(Cl)ccc1NS(=O)(=O)c1ccc(-c2cnc(C3CC3)o2)cc1 | -36% (active)
CCOC(=O)COc1ccc2c(c1)O/C(=C\c1ccc(O)cc1)C2=O | 112% (inactive)
O=C(NCCc1ccccc1)Nc1ccc2cc3ccc(NC(=O)NCCc4ccccc4)cc3nc2c1 | -46.9% (active)
COC(=O)[C@@]12CC[C@@H](C)[C@]3(C[C@@H](c4ccoc4)OC3=O)[C@H]1CC[C@@H]1O[C@@]12C | 104% (inactive)
Cc1cc(C(=O)/C=C/c2ccc[nH]2)ccc1-n1ccc(C(F)(F)F)n1 | -21% (active)
CN(C)CCCN(c1nc(C(Cl)(Cl)Cl)ns1)c1nc(C(Cl)(Cl)Cl)ns1 | 24.4% (inactive)
